12-LOX inh: Primary qHTS assay for inhibitors of human arachidonate 12S-lipoxygenase (ALOX12): Round 2 | purified 12hLO, xylenol orange hydroperoxide absorbance | Potency, µM (titrated, usually from 108 µM), for the others: at the highest dose activity change, negative = inhibition, most hits filed as inhibitors | actives 1.1% (n = 580,000) | AID 1671190, 2021; also: % is scaled to controls: 0 for no effect and ±100 for the full control effect
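Purified human 12hLO at 150 nM in 25 mM Hepes, 0.01% Triton X-100, pH 7.0, preincubated 15 min at room temperature with compound. Reaction started with 40 uM arachidonic acid, 30 min at room temperature. Hydroperoxide measured by Fe-xylenol orange, 573/405 nm absorbance ratio.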
Rango dissoc inh: qHTS Assay for Inhibitors of RanGTP induced Rango (Ran-regulated importin-beta cargo) - Importin beta complex dissociation. Potency, µM (titrated, usually from 46.1 µM), inactives show top-dose activity change, negative = inhibition. AID 540253, 2011. Biochemical FRET Rango-importin beta, RanGTP-induced dissociation. actives 0.071% (n = 340,000); calls by dose curve; also: % of control where 0% means no effect; nearly all actives have a fitted effect of over 45% in size
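Compounds preincubate 5 min with complex of recombinant Rango and importin beta in PBS with 1 mM DTT. Ran (0.6 uM) loaded with 2 mM GTP plus 0.2 uM RCC1 starts dissociation; FRET is recorded 45 min later.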
Rango complex inh: qHTS Assay for Inhibitors of Rango (Ran-regulated importin-beta cargo) - Importin beta complex formation. Importin subunit beta-1 (Homo sapiens), Q14974. Rango CFP/YFP FRET sensor + importin beta, 45 min. Potency, µM (highest dose often 92.2 µM), inactives show at the top dose inhibition of complex formation. actives 0.031% (n = 340,000); calls by dose curve;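 also: 0% = DMSO wells and 100% = buffer wells lacking importin beta; nearly all actives have a fitted effect of over 15% in size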
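FRET biosensor Rango (snurportin 1 IBB between N-terminal EYFP and C-terminal Cerulean), 50 nM in PBS/1 mM DTT/0.02% Tween-20/0.1% BSA, preincubated 5 min RT with compound; 0.125 microM importin beta added, 45 min RT, CFP/YFP FRET ratio read.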
PTAP TSG101 blk: qHTS Assay for Iinhibitors of HIV-1 Budding by Blocking the Interaction of PTAP/TSG101; Tumor susceptibility gene 101 protein (Homo sapiens), Q99816; Fluorescence polarization, FITC-PTAP peptide / Tsg101 binding; Potency, µM (highest dose often 115 µM), for inactives: at the top dose activity change, negative = inhibition, hits mostly inhibitors; 340,000 tested, under 10 active; active = well fitted inhibition curve with a large enough effect in the main read-out, with a control signal flat, not every such curve was filed as active; inconclusive = small, poorly fitted or top-dose-only effect, or effect the other way, or a change in a side signal; inactive = no such curve, though single readings can be large or run the other way; also: % of control where 0% means no effect
Target sequence (Q99816 whole entry, looked up): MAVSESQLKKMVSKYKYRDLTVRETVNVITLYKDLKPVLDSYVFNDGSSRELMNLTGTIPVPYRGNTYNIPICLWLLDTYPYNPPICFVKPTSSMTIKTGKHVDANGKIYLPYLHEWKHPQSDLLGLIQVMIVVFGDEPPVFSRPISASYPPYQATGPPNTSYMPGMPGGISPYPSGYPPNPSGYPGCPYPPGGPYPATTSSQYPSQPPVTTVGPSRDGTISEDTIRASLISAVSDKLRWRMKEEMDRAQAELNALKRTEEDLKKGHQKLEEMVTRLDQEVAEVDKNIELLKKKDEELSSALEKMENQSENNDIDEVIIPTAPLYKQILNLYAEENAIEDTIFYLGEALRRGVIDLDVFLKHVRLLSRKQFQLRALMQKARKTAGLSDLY
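Steps: Tsg101 binding domain dispensed (10 uM final), compounds pinned in DMSO, FITC-labeled PTAP-motif peptide added (50 nM final); after 20 min binding at room temperature, polarization measured.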
ClpP mod: qHTS Assay for Activators of ClpP; purified B. subtilis ClpP, FRET peptide cleavage, 20 min; Potency, µM (doses to about 57.5 µM), without a hit: at the top dose activity change, negative = active; actives 1.9% (n = 340,000); active = well fitted falling curve with a large enough effect; inconclusive = small, poorly fitted or top-dose-only effect; inactive = no such curve, though single readings can be large or run the other way; also: the source files actives as falling curves though it sought activators and does not explain the sign; nearly all actives have a fitted effect of over 65% in size
Target sequence (P80244 whole entry, looked up): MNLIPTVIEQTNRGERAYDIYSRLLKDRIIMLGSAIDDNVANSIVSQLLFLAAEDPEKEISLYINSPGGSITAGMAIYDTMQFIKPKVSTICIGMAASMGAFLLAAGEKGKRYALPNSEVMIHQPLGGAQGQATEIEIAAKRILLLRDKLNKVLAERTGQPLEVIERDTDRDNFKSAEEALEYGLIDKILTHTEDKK
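ClpP 10 microg/mL final, pH 8 Tris/KCl buffer with BSA, glycerol, Tween-20; compound pinned in; FRET-FV substrate; RT 20 min; Ex320/Em430; ΔFRET vs ADEP 5.8 microM, DMSO, no enzyme.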
TDP1 inh: qHTS Assay for Inhibitors of Tyrosyl-DNA Phosphodiesterase (TDP1); Potency, µM (titrated, usually from 130 µM), for inactives: at the highest dose activity change, negative = inhibition, most hits filed as inhibitors; actives 0.28% (n = 350,000); AID 485290, 2010; Tyrosyl-DNA phosphodiesterase 1 (Homo sapiens), Q9NUW8; recombinant TDP1, AlphaScreen DNA substrate cleavage; also: % is scaled to controls: 0 for no effect and ±100 for the full control effect; nearly all actives have a fitted effect of over 40% in size
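Signal: AlphaScreen proximity between streptavidin donor and anti-FITC acceptor beads on intact substrate. Reaction: Tdp1 1 nM, substrate 15 nM final, 5 min RT after 15 min compound preincubation.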
ClpP inh valid: qHTS Assay for Activators of ClpP: Hit Validation of Inhibitors; shares compounds with ClpP mod; purified B. subtilis ClpP, FRET-FV substrate cleavage, 20 min; Potency, µM (doses to about 57.5 µM), for inactives: at the highest dose activity change, negative = inhibition, hits mostly inhibitors; AID 743245, 2014; actives 40% (n = 470); also: % is scaled to controls: 0 for no effect and ±100 for the full control effect; nearly all actives have a fitted effect of over 70% in size
An asterisk follows results filed as active; u = inconclusive; x = no result shown; [ ] = another dose, or the depositor's remark. Hits are enriched below; roughly 2.4% of the tested compounds scored in any of these assays. Unless noted, calls follow the shape of the dose curve; as a rule, active = well fitted curve in the direction sought with a large enough effect; inconclusive = small, poorly fitted or top-dose-only effect, or another doubt; inactive = no such curve, though single readings can be large; an effect the other way counts as inactive or inconclusive. Potency is read from the fitted curve at half-maximal effect.

SMILES	12-LOX inh	Rango dissoc inh	Rango complex inh	PTAP TSG101 blk	ClpP mod	TDP1 inh	ClpP inh valid
CC(=O)N1CC=C2C(C#N)=C(N)C(C#N)(C#N)C(CCc3ccccc3)C2C1 (configuration not stated)	56.0%	u	u	1.1%	-3.8%	2.1%	x
COc1cc(/C=N/Nc2nc(Nc3ccccc3)nc(-n3nc(C)cc3C)n2)cc(OC)c1OC	-17.5%	-13.5%	1.7%	-1.5%	x	4.7%	x
Cc1nn2c(NCC(C)C)c3c(nc2c1-c1ccccc1)CCC3	x	20.2%	0.1%	-0.3%	7.94µM*	0.0%	4.85µM*
O=C(Nc1ccccc1)c1cccc(C(=O)Nc2ccccc2)n1	426.5%	1.6%	5.3%	-0.5%	67.9%	1.6%	24.3µM*
CCC(CC)NC(=O)N(C)Cc1ccccc1	-3.2%	x	x	x	x	x	x
CN(C)C=Nc1ncc2c3ccccc3n(CCN(C)C)c2c1C#N	11.6%	9.2%	-2.5%	-2.4%	u	3.1%	x
CC(=O)Nc1ccc(CN2CCC(N3CCOCC3=O)CC2)cc1	-1.1%[6.33 µM]	x	x	x	x	x	x
Nc1ccc(C(=O)O)c(O)c1	u	0.3%	-3.7%	-0.2%	u	6.1%	x
O=[S+]([O-])(c1ccccc1)N1CCc2nc(C3CC3)nc(-c3ccc(Cl)cc3)c2CC1	9.0%	x	x	x	x	x	x
Cc1ccc(C)c(CN2CCC3(CC2)[C@H](O)C[C@@H]3OCCN)c1	2.4%	x	x	x	x	x	x
COc1cc(NC(=O)CCS(=O)(=O)c2nc(-c3cccs3)cc(C(F)(F)F)n2)cc(OC)c1OC	-10.3%	x	x	x	44.3%	u	22.9%
Cc1ccc2[nH]c3c(c2c1)CCc1cn[nH]c1-3	u	-18.1%	3.8%	-0.6%	2.82µM*	8.0%	24.3µM*
Cc1nnnn1-c1cccc(C(=O)N2CCC3(CCCN(C)C3=O)C2)c1 (configuration not stated)	30.2%	x	x	x	x	x	x
COc1ccc(C2CC(c3cccs3)=NN2C(=O)CCC(=O)O)cc1 (configuration not stated)	-18.0%	-1.4%	-0.2%	-5.2%	u	x	x
CC(C)[C@H](NC(=O)c1ccccc1)C(=O)OCC(=O)N1CC2(C)CC1CC(C)(C)C2 (some centres not stated)	13.8%	-2.0%	-5.1%	-4.5%	2.5%	5.8%	x
O=C(CN1CCN(Cc2ccccc2)CC1)NCCc1ccccc1	-24.7%	21.7%	4.5%	0.9%	6.31µM*	x	0.6%
FC(F)(F)c1cc(-c2ccc(Cl)cc2)nc2ncnn12	0.0%	-10.1%	3.9%	-2.8%	2.82µM*	0.9%	17.2µM*
CCc1ccc(C2=NN(C(=O)c3cccs3)C(c3ccc4nccnc4c3)C2)cc1 (configuration not stated)	-10.3%	x	x	x	x	x	x
C=CCNC(=O)C[C@@H]1CCN(C(=O)C(C)(C)C)C[C@@H]1CC	33.2%[176 µM]	x	x	x	x	x	x
CCn1c(C)c(C(C)=O)c(N2CCN(c3ccc(F)cc3)CC2)nc1=S	0.0%	-16.4%	5.2%	-6.5%	0.2%	2.3%	x
Cn1ccnc1CN1C(=O)CO[C@H](c2ccc(NC(=O)Nc3ccccc3)cc2)[C@H]1CO	47.5%	x	x	x	x	x	x
Cc1noc(C)c1CCC(=O)N1CCN(S(=O)(=O)c2ccccc2F)CC1	49.3%	x	x	x	x	x	x
COc1ccc(NCc2cc3cc4c(cc3n(CC(=O)Nc3ccc(C)c(C)c3)c2=O)OCO4)cc1	8.3%	x	x	x	59.8%	5.6%	u
Cc1nn(-c2ccccn2)c2c1-c1nc(N)ncc1CC2	70.9%	0.4%	2.1%	-9.2%	10µM*	6.6%	17.2µM*
Cc1ccc(COc2ccc(/C=N/O)cc2)cc1	19.9%	42.9%	-4.3%	-2.8%	1.1%	2.7%	x
SMILES	12-LOX inh	Rango dissoc inh	Rango complex inh	PTAP TSG101 blk	ClpP mod	TDP1 inh	ClpP inh valid
c1coc(-c2nc(CNC3CCC4(CCNCC4)CC3)no2)c1	49.0%	x	x	x	x	x	x
Cc1ccc(Cn2ccc(NC(=O)c3nn(C)cc3Cl)n2)cc1	17.3%	6.9%	-2.1%	-3.8%	91.4%	5.9%	-0.8%
CC(NC(=O)c1cc(-c2ccc3c(c2)OCO3)nc2ccccc12)C(C)(C)C (configuration not stated)	-6.6%	11.3%	0.5%	0.8%	39.6%	6.6%	24.3µM*
O=C(Nc1cccc(-c2cn3cccnc3n2)c1)c1ccc(Br)o1	-7.6%	1.5%	2.1%	-2.7%	3.55µM*	x	2.73µM*
Cc1cc(=O)n2[nH]c(C)c(-c3ccc(Cl)cc3)c2n1	20.8%	-4.1%	1.6%	-10.0%	u	0.0%	x
COc1ccc(C(=O)c2sc(Nc3ccc(C(C)C)cc3)nc2N)c(OC)c1OC	-26.7%	x	x	x	x	x	x
Cc1ccccc1S(=O)(=O)N1[C@@H](c2ccc(Br)cc2)C(C(=O)O)=CC[C@H]1c1ccc(Cl)cc1	u	-15.7%	6.8%	0.8%	1.5%	-0.4%	x
CCN(CC)S(=O)(=O)c1ccc(C(=O)C(C#N)c2nc(C)cs2)cc1 (configuration not stated)	-17.6%	x	x	x	x	x	x
CCCN(CCC(=O)Nc1cc(OC)cc(OC)c1)CC1CC1	u	5.0%	-0.8%	-3.2%	34.5%	-1.1%	-7.4%
Cc1ccc(-c2nc3cc(C(C)C)ccc3o2)cc1NC(=O)c1cc2ccccc2o1	-28.2%	x	x	x	u	x	30.6µM*
CCOC(=O)c1cc2occc2n1CC(=O)N1CCCc2ccccc21	1.0%	0.8%	-0.3%	-1.9%	96.1%	8.0%	0.0%
CCC(CNC(=O)c1csc2nc(-c3ccccc3Cl)cn12)N(C)C (configuration not stated)	48.6%	x	x	x	x	x	x

Bioassay records as filed in PubChem.
